NALP1 yeast inh = NALP1 inhibition | S. cerevisiae NALP1/ASC/caspase-1 growth, X-gal OD620, 72 h | inhibition, % at 10 µM | 280,000 tested, 0.61% active; in the data active = inhibition mostly above about 24%, no sharp cut-off; inactive = mostly below about 32%
tim23-1 inh = tim23-1 yeast growth inhibition | 330,000 tested, 1.3% active | AID 463212 | S. cerevisiae tim23-1 growth, BacTiter-Glo luminescence, 24 h | inhibition, % at 20 µM;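 active = growth inhibition of the mutant yeast at or above 50%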;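 note: temperature-sensitive mutant grown at 25 °C; plate controls were DMSO-treated mutant yeast for no effect and medium wells lacking yeast for full effect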
NALP3 yeast inh = blocks the NALP3 inflammasome reconstituted in yeast; Yeast reconstituted NLRP3/ASC/caspase-1, beta-gal luminescence, 24 h; inhibition, % at 10 µM; 330,000 tested, 0.39% active;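 active = inhibition of 50% or more; inactive = inhibition below 50%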;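 note: plate controls were induced DMSO wells for no effect and uninduced yeast grown without galactose for full effect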
TIM10 inh = TIM10 yeast growth inhibition; S. cerevisiae TIM10 strain growth, BacTiter-Glo luminescence, 24 h; inhibition, % at 10 µM; 330,000 tested, 1.4% active;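 active = inhibition of 40% or more at the single tested concentration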;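 note: wild-type TIM10 isogenic control strain grown at permissive 25 °C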
tim10-1 inh = growth inhibitors of tim10-1 mutant yeast | S. cerevisiae tim10-1 ts strain growth, BacTiter-Glo, 24 h | AID 463190 | 330,000 tested, 2.2% active | inhibition, % at 20 µM;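 active = inhibition of at least 40%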;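 note: mutant grown at 25 °C; 0% = DMSO wells with yeast and 100% = wells holding no yeast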
V-ATPase pH = yeast V-ATPase proton transport regulation by pHLuorin. 350,000 tested, 0.37% active. response, % at 10 µM. S. cerevisiae, pHLuorin cytosolic pH fluorescence. AID 504577; in the data active = response mostly above about 7.3%, no sharp cut-off; inactive = mostly below about 5.4%; note: actives read high
TIM10 conf = confirmation of TIM10 yeast growth inhibitors; shares compounds with TIM10 inh; S. cerevisiae tim10 strain growth, BacTiter-Glo luminescence, 24 h; 4,600 tested, 63% active; AID 463215; inhibition, % at 10 µM;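 active = inhibition of yeast growth at or above a set limit in either of two replicates at 10 µM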;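 note: this counterscreen used the strain with wild-type TIM10; 0% = yeast with DMSO and 100% = medium wells lacking yeast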
tim23-1 confirm = tim23-1 yeast growth inhibition, confirmed | shares compounds with tim23-1 inh | S. cerevisiae tim23-1 growth, BacTiter-Glo luminescence, 24 h | inhibition, % at 20 µM | 4,400 tested, 83% active | AID 463218;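 active = inhibition above about 39% in either of two replicate wells at 20 µM, limit read from the data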;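 note: temperature-sensitive tim23-1 mutant grown at 25 °C; 0% = DMSO wells with yeast and 100% = medium wells without yeast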
VATPase regulator = modulates yeast V-ATPase proton transport. shares compounds with V-ATPase pH. S. cerevisiae pHLuorin cytosolic pH. response, % at 10 µM. 980 tested, 2% active. AID 602197; in the data active = response above about 24%;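 note: plate controls were vehicle wells for no effect and positive control wells for full effect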
Starred values were filed as active, the others as inactive; · = not tested or not shown. Sampled rows, rich in hits. Any-hit rate of the full collection: about 4.2%.

SMILES | NALP1 yeast inh | tim23-1 inh | NALP3 yeast inh | TIM10 inh | tim10-1 inh | V-ATPase pH | TIM10 conf | tim23-1 confirm | others
Cc1ccc2c(c1)COc1c3ccc(C(=O)NCC4CC4)cc3nn1-2 | -4 | 61* | 15 | 41* | 16 | 2 | 31* | 54*
O=C1C2=C(Nc3ccccc3SC2c2ccco2)c2ccccc21 (configuration not stated) | 1 | 55* | -2 | 46* | 20 | -1 | 43* | 82*
Cc1cc(N2CCN(C)CC2)nc2ccc(NC(=O)CCC(=O)N3CCN(c4ccc([N+](=O)[O-])cc4)CC3)cc12 | 3 | 3 | -1 | 9 | -9 | -69 | · | ·
O=c1[nH]c(NNC(=S)NC2CCCCC2)nc2c1C1(CCCC1)Cc1ccccc1-2 | · | 40 | 1 | 41* | 29 | 2 | 32* | ·
O=C(Nc1cccc(-c2csc(Nc3ccccc3)n2)c1)c1ccccc1 | · | 54* | 28 | 48* | 33 | 2 | 44* | 46*
Cc1nc2ccccc2n1CC(O)Cn1c(C(F)(F)F)nc2ccccc21 (configuration not stated) | 4 | 16 | 12 | 3 | 9 | 1 | · | ·
COc1ccc(/C=C2\Oc3ccccc3C2=O)cc1 | · | 31 | 45 | 0 | -5 | -2 | · | ·
CCCOc1ccc(C(=O)CCNC(Cc2c[nH]c3ccccc23)C(=O)O)cc1 (configuration not stated) | 7 | 74* | 27 | 49* | 26 | 1 | 37* | 23
O=C(CSc1nnc(-c2ccccc2)o1)N1CCCC1 | 10 | 12 | 11 | -10 | 9 | -4 | · | · | VATPase regulator=0
Cc1ccc(N2C(=O)NC(NS(=O)(=O)c3ccccc3)(C(F)(F)F)C2=O)cc1 (configuration not stated) | 16 | 7 | 4 | 13 | -24 | 0 | · | ·
O=C1NC(=S)S/C1=C\c1coc2ccccc2c1=O | 7 | 28 | 4 | 44* | 13 | 52* | 25 | · | VATPase regulator=0
O=[N+]([O-])c1ccc(CS(=O)c2ccccc2)cc1 (configuration not stated) | · | · | · | · | · | -3 | · | ·
COc1cccc(C(=O)NC(=S)Nc2ccccc2N2CCCCC2)c1 | 8 | 29 | 18 | 41* | 28 | -4 | 26 | ·
O=C(Nc1cccc(-c2cc3ccccc3oc2=O)c1)c1ccc(Br)o1 | 15 | 56* | 26 | 43* | 39 | 1 | 47* | 62*
O=C(COC(=O)c1ccc(F)cc1Cl)NC1CCCCCCC1 | · | 51* | 26 | 23 | 19 | 1 | · | 42*
C=CCNC(=O)N1CCC(n2nccc2NC(=O)CCc2ccccc2)CC1 | 15 | -7 | 15 | -3 | -11 | -4 | · | ·
COc1ccc(C/C(N)=N/OC(=O)c2cccc([N+](=O)[O-])c2)cc1 | 26 | 73* | 3 | 72* | 27 | -1 | 86* | 68*
CCCN1CCN(c2ncnc3scc(C4COc5ccccc5O4)c23)CC1 (configuration not stated) | 9 | 24 | -4 | 1 | 31 | -2 | · | ·
COc1ccc(/C=C/C(=O)c2ccc(Cl)cc2)c(OC)c1 | -4 | 26 | 16 | 44* | 28 | 2 | 26 | ·
COc1cccc(-c2c(NC(=O)c3ccco3)oc3ccccc3c2=O)c1 | 12 | 20 | 11 | 0 | 21 | -1 | · | ·
Cc1cccc(C)c1NC(=O)C(C)N1CCCC1 (configuration not stated) | -10 | -16 | 7 | -10 | 3 | 5 | · | ·
CC1(C(=O)Nc2nnc(C(C)(C)C)s2)Cc2ccccc2C(=O)O1 (configuration not stated) | 18 | 26 | -36 | 24 | 31 | 3 | · | ·
N/C(Cc1ccc(Cl)cc1)=N\OC(=O)Cc1ccc([N+](=O)[O-])cc1 | 29 | 55* | 39 | 77* | 38 | 0 | -6 | 72*
C[C@H](NC(=O)c1ccc(Cl)cc1)C(=O)OCn1nnc2ccccc2c1=O | · | 7 | -8 | -29 | -12 | -3 | · | ·
N#C/C(=C/c1cccc([N+](=O)[O-])c1)C(=O)Nc1ccccc1O | · | 73* | 17 | 42* | 32 | 2 | 40* | 57*
SMILES | NALP1 yeast inh | tim23-1 inh | NALP3 yeast inh | TIM10 inh | tim10-1 inh | V-ATPase pH | TIM10 conf | tim23-1 confirm | others
CCCCCCn1c(-c2ccco2)nc2oc3cc(OC)ccc3c(=O)c2c1=O | · | 50* | 17 | 45* | 34 | 0 | 16 | 37*
COc1ccc(CCNc2oc(-c3ccc(C)cc3)nc2C#N)cc1OC | 25 | 55* | 26 | 53* | 19 | 1 | 61* | 76*
N/C(=N\OC(=O)c1ccc(Cl)cc1[N+](=O)[O-])c1ccccn1 | 6 | 77* | 9 | 62* | 7 | 1 | 71* | 71*
O=C(CSc1ncnc2nc[nH]c12)Nc1ccc(Br)cc1Cl | · | -10 | 10 | 0 | -15 | -1 | · | ·
CCN(CC)C(=O)Cn1cc(C(=O)C(=O)N2CCc3ccccc32)c2ccccc21 | 25 | 19 | 6 | 7 | 36 | 1 | · | ·
Cc1ccc(N2C(=O)CC(N3CCN(S(=O)(=O)c4ccccc4)CC3)C2=O)c(C)c1 (configuration not stated) | 13 | 23 | 16 | 9 | 19 | 0 | · | ·
COC(=O)c1ccc(COc2cccc3c2OC(C)(C)C3)cc1 | 10 | 21 | 23 | -5 | -4 | 3 | · | ·
CC(=O)c1ccc(S(=O)(=O)NCCCC(=O)N(C)Cc2ccc3c(c2)OCO3)cc1 | · | -5 | 9 | -3 | 1 | -5 | · | ·
Cc1ccc(-c2cc(-c3ccco3)c3c(N)c(C(=O)NN)oc3n2)cc1 | -9 | 30 | 2 | 7 | 23 | -11 | · | ·
O=C1C=C(c2ccc3[nH]ccc3c2)C[C@@H](c2ccc(F)cc2)C1 | · | 53* | 4 | 25 | 39 | 0 | · | 50*
Cc1nc2ccccc2c(=O)n1/N=C/c1c(O)ccc2oc3c(c12)CCCC3 | 10 | 22 | 11 | 22 | 13 | 4 | · | ·
COc1ccc(S(=O)(=O)N(CC(=O)Nc2cccnc2)c2ccccc2OC)cc1 | -12 | 24 | 6 | -4 | 29 | 2 | · | ·
O=C(Nc1ccc2oc(-c3ccccc3F)nc2c1)c1ccc2c(c1)OCCO2 | 18 | 60* | 20 | 46* | 39 | 1 | 36* | 70*
COC(=O)c1ccccc1NC(=O)COc1ccc2c(c1)OCO2 | 16 | 0 | 27 | 2 | 10 | 0 | · | ·
Cc1ccc(C)c(NC(=S)N/N=C/C(C)c2ccccc2)c1 (configuration not stated) | -10 | 26 | 14 | 49* | 38 | 15* | 26 | · | VATPase regulator=3
COc1cc2ccccc2cc1C(=O)N1CCCC(C(F)(F)F)C1 (configuration not stated) | · | 22 | 11 | -14 | 31 | 1 | · | ·
CC1=C(C)/C(=N/OC(=O)c2cccc([N+](=O)[O-])c2)C=CC1=O | 2 | 62* | 0 | 41* | 40 | 5 | 19 | 86*
Cn1cccc1/C=N/NC(=O)c1sc2ccccc2c1Cl | 1 | 46 | 26 | 46* | 8 | 1 | 49* | ·
CCOC(=O)Cn1nc(C)c2ccccc2c1=O | -8 | 13 | 9 | -1 | 7 | 2 | · | ·
N/C(=N\OC(=O)Cc1ccccc1[N+](=O)[O-])c1cccc(Br)c1 | 9 | 59* | 7 | 51* | 38 | 13* | 59* | 67* | VATPase regulator=-3
O=C(/C=C/c1cccc([N+](=O)[O-])c1)c1ccco1 | 47* | 64* | 23 | 62* | 35 | 10 | 76* | 3

Assay outcomes from PubChem.
